# This is a sample that favours compounds with a hit; in the whole collection about 27% have one here.
# EphB4 ephrin blk: EphB4-ephrin-B2 interaction antagonists, primary screen, biochemical, TNYL-RAW peptide probe, fluorescence polarization | Ephrin type-B receptor 4 (Homo sapiens), P54760 | EphB4 LBD / TNYL-RAW-Alexa532 peptide | inhibition, % at 7 µM | actives 0.15% (n = 97,000);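 active means inhibition above the screen-wide mean inhibition plus 3 SD, cut at about 15% in these data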;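 further: 0% = DMSO wells and 100% = excess unlabeled TNYL-RAW peptide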
# CYP2C9 activ: human CYP2C9 activators, primary screen, biochemical, luminescence; actives 1.4% (n = 96,000); recombinant CYP2C9, luciferin-H conversion; active compounds read high; factor 1 = untreated enzyme, 0 = blocked; activation factor at 5 µM; Cytochrome P450 2C9 (Homo sapiens), P11712;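 active means activation factor of 2 or more for CYP2C9 at a 5 µM dose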;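 further: 0 = sulfaphenazole-blocked wells and 1 = vehicle-only wells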
# CYP2C19 inhib: blockers of cytochrome P450 2C19 activity – biochemical, luminescence, ADME assay, primary screen; AID 778, 2007; actives 21% (n = 96,000); P33261; CYP2C19 Supersomes, luciferin-H EGE luminescence, 30 min; inhibition, % at 5 µM;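 active means CYP2C19 inhibition above a set limit at 5 µM in the primary screen, cut at about 50% in these data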;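 further: plate controls were negative control wells for no effect and 2.5 mM tranylcypromine positive control for full effect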
# Target sequence (P33261 whole entry, looked up): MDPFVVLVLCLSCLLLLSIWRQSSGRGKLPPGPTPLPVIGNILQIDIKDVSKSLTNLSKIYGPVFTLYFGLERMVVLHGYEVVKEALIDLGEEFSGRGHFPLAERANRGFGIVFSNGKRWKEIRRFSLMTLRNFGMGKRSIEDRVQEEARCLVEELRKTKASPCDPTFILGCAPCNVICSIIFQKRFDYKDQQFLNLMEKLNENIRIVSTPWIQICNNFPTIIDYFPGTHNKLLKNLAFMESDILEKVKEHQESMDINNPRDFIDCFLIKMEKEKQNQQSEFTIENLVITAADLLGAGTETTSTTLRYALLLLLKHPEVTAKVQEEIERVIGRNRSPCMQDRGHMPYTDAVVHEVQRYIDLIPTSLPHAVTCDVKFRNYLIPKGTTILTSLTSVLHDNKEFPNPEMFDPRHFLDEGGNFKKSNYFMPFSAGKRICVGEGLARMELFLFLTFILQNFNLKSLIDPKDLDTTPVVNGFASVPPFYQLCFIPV
# CYP2C19 activ: human CYP2C19 activators, primary screen, biochemical, luminescence. recombinant CYP2C19, luciferin-H EGE luminescence; active compounds read high; 0 = fully inhibited enzyme, 1 = untreated enzyme. 96,000 tested, under 10 active. activation factor at 5 µM. AID 1025, 2008. Cytochrome P450 2C19 (Homo sapiens), P33261;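 active means activation factor of at least 2 at 5 µM in the primary screen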;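 further: 0 = wells with 2.5 mM tranylcypromine and 1 = vehicle-only wells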
# CYP2C9 inh: blockers of cytochrome P450 2C9 activity – biochemical, luminescence, ADME assay, primary screen. CYP2C9 Supersomes, luciferin-H conversion. inhibition, % at 5 µM. actives 20% (n = 96,000). AID 777, 2007;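 active means blocking of liver enzyme CYP2C9 beyond about 50% at 5 µM, limit read from the data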
# * marks the source's active call; other numbers are inactive results; nt = no result shown.
SMILES,EphB4 ephrin blk,CYP2C9 activ,CYP2C19 inhib,CYP2C19 activ,CYP2C9 inh
CCCS(=O)(=O)N1CCN(C(=O)CCC2CCCC2)CC1,-1.1,1.1,23.9,0.8,-5.0
Cc1ccc(Cn2ccc(NC(=O)CCSc3nc(-c4ccco4)cc(C(F)(F)F)n3)n2)cc1,11.8,0.1,81.2*,0.2,92.6*
CCN1CCN(c2cc(-c3ccccc3)nc3cc(-c4cccc(F)c4)nn23)CC1,2.3,nt,nt,nt,nt
Nc1ccc(Sc2nnnn2-c2ccccc2)c(Cl)c1,4.5,1.1,93.1*,0.1,-6.7
O=C(c1ccc(S(=O)(=O)N2CCOCC2)cc1)N1CCN=C1SCc1cccnc1,-7.9,0.9,6.7,0.9,8.9
CCOC(=O)C1CCCN(C(=O)c2cc(Cl)ccc2Cl)C1 (stereo not given),-0.8,0.1,96.7*,0,93.9*
Fc1ccc(C2CC(c3ccccc3)n3ncnc3N2)cc1 (stereo not given),-0.7,0.8,88.0*,0.1,21.5
CCOC(=O)c1ccc2ncc(C(=O)OCC)c(NCc3ccco3)c2c1,-0.1,0.4,45.0,0.6,55.7*
Cn1cccc1Cc1nnc(SCC(=O)Nc2ccc3c(c2)OCCO3)n1CCc1ccccc1,-1.0,0.6,48.1,0.5,38.1
O=C(Cc1ccccc1)N/N=C/c1ccc(OCC(=O)Nc2ccccc2)cc1,-1.3,0.9,-5.6,1.1,9.1
CSc1nc(C)cc(C)c1S(=O)(=O)c1ccccc1C,2.3,2.9*,12.2,0.9,-189.7
CCOC(=O)C1CCCN(C(=O)CCc2ccccc2)C1 (stereo not given),4.6,0.8,36.3,0.6,17.7
C=CCN1N=C(c2ccc(Cl)s2)CSC1=O,-1.5,0.6,72.5*,0.3,38.8
O=C(c1ccc2c(=O)n(C3CCCC3)c(=S)[nH]c2c1)N1CCc2ccccc21,1.6,0.9,-3.0,1,10.8
Cc1nn(C)c(C)c1S(=O)(=O)N(CC(=O)NC1CCCCCC1)c1ccc(C(C)C)cc1,5.6,0.9,9.8,0.9,6.5
CCOC(=O)Cc1nnc(NC(=O)COc2ccc(OC)cc2)s1,-6.0,0.4,0.1,1,60.8*
CCOC(=O)Cc1cn2c(=O)cc(CSCC(=O)Nc3ccc(C)c(C)c3)nc2s1,nt,0.3,21.3,0.8,74.3*
CS(=O)(=O)N(Cc1ccccc1)c1ccc(C(=O)NCc2ccccc2)cc1,-2.0,0.5,62.1*,0.4,53.4*
COc1cc(S(=O)(=O)n2ccc(C)n2)c(OC)cc1Cl,-6.8,1,67.3*,0.3,0.0
NCCCCCc1nnc(SCC(=O)Nc2cccc(Cl)c2)o1,-4.0,0.4,47.7,0.5,56.6*
CCOC(=O)NCc1ccc(S(=O)(=O)Nc2c(C)cccc2C)cc1,-0.5,0.7,74.7*,0.3,29.0
CC(C)(C)N1CC(c2nc3ccccc3n2CCOc2ccccc2)CC1=O (stereo not given),-0.9,0.2,61.8*,0.4,83.0*
O=C(Nc1ccc(N2CCCCC2)cc1)c1cccnc1,-3.0,0.3,31.5,0.7,67.8*
COCCn1c(SCC(=O)Nc2ccc3c(c2)OCCO3)nnc1-c1c[nH]c2ccccc12,-1.8,0.4,32.0,0.7,58.4*
O=C(CCCSc1nc2ccccc2[nH]1)Nc1nnc(-c2ccccc2)o1,1.6,0.5,41.6,0.6,51.7*
SMILES,EphB4 ephrin blk,CYP2C9 activ,CYP2C19 inhib,CYP2C19 activ,CYP2C9 inh
C=CCn1c(SCc2nc3ccccc3c(=O)[nH]2)nc2ccccc2c1=O,-1.4,0.2,33.2,0.7,82.8*
CCN(CC)CC(O)COc1ccc2c(c1)c(C(C)=O)c(C)n2-c1ccccc1 (stereo not given),1.5,nt,nt,nt,nt
Cc1ccc(N(CC(=O)N2CCc3ccccc32)S(=O)(=O)c2cccs2)cc1,1.0,0.9,4.9,1,9.3
Cc1ccc2c(CC(=O)OCn3nnc4ccccc4c3=O)coc2c1,1.1,0.9,-3.3,1,11.3
Cc1cccc(NC(=O)CSc2nccn2C)c1,6.6,nt,nt,nt,nt
CCc1ccccc1N1C(=O)C2CC=CCC2C1=O (stereo not given),9.9,1.2,19.9,0.8,-18.7
Cc1nc(SCC(=O)NCCc2ccccc2)c2oc3ccccc3c2n1,-6.4,0.4,64.8*,0.4,58.4*
CCOC(=O)C1CCN(Cc2c(F)cccc2Cl)CC1,3.2,0.8,17.7,0.8,17.4
CCSc1nnc(NC(NC(=O)c2ccco2)(C(F)(F)F)C(F)(F)F)s1,-10.5,0.1,7.2,0.9,90.1*
O=C(COC(=O)CCC(=O)c1cccs1)Nc1cccc(S(=O)(=O)N2CCOCC2)c1,0.7,0.7,63.8*,0.4,29.8
CN1CCN(CCC(=O)Nc2cccc(F)c2)CC1,3.5,1.1,-1.1,1,-6.0
CC(=O)Nc1ccc(S(=O)(=O)N(C2=NCC(C)S2)c2ccccc2)cc1 (stereo not given),-3.5,nt,nt,nt,nt
Cc1nc2ncnn2c(N2CCCC(C(=O)Nc3ccc4c(c3)CCC4)C2)c1C (stereo not given),nt,0.3,47.8,0.5,65.5*
Cc1cc(C)c2c(N)c(C(=O)NCC3CCCCC3)sc2n1,1.3,0.7,6.4,0.9,26.5
CN(C)c1ccc(CN2CCCCCC2)cc1,nt,0.3,55.0*,0.4,67.0*
CC1CCCCC1NS(=O)(=O)c1ccc(S(=O)(=O)NCc2ccncc2)cc1 (stereo not given),3.4,0,98.3*,0,100.3*
Cc1cccc(-c2nc3c(c(SCC(N)=O)n2)CCCC3)c1,-1.2,nt,nt,nt,nt
CCCCCCCC(=O)N/N=C/c1ccc(Br)cc1,0.6,0.8,75.4*,0.2,17.6
CC(C)COC(=O)N1CCCC1C(=O)O (stereo not given),-7.7,nt,nt,nt,nt
C=CCn1c(SCC(=O)Nc2ccccc2C)nc2sc(C)c(C)c2c1=O,3.9,nt,nt,nt,nt
O=C(NCCNCCO)c1c(O)c2cccc3c2n(c1=O)CCC3,1.0,0.9,9.5,0.9,10.6
COc1cccc(OCCOc2ccccc2OC(C)C)c1,-5.1,0.8,90.1*,0.1,21.6
COC(=O)c1ccccc1NC(=O)c1cccs1,0.0,1.3,-1.3,1,-26.4
CC(C)(C)C(=O)COC(=O)c1cccc(NC(=O)c2ccco2)c1,-1.8,0.8,17.7,0.8,19.5
COc1ccc(N2C(=O)CC(N3CCN(C4CCc5ccccc5C4)CC3)C2=O)cc1 (stereo not given),-3.6,1,2.9,1,-2.6
CCn1c(SCC(=O)NCc2ccco2)nc2c(c1=O)SC(C)C2 (stereo not given),-2.6,0.7,-6.9,1.1,27.5
CCOC(=O)N1CCN(C(=O)CCCOc2ccccc2)CC1,-7.5,1.1,13.4,0.9,-7.0
